Results on 13 molecules are retold here after PubChem BioAssay (NCI).

Each structure is given as a SMILES string. This is part of a sample that, as a whole, favours compounds with a hit. Of some 83,000 tested, about 20% had one in any assay.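 Compound tested at a single concentration for 48 hours in 96-well plates; a percent growth value below 10 was scored as active.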 A number with no mark means an inactive call. The source made the active and inactive calls.

Test systems include SR leukemia; RPMI-8226 leukemia; OVCAR-8 ovarian; OVCAR-5 ovarian; OVCAR-4 ovarian; SK-OV-3 ovarian; IGROV1 ovarian; OVCAR-3 ovarian; HS 578T breast; NCI/ADR-RES ovarian.
Holding throughout (assay): NCI-60 one-dose screen, 48 h (100 = growth as untreated, 0 = no growth, -100 = all killed)
What all share (conditions): 10 µM unless noted

For the molecule `NCCCNc1nc2ccccc2c2c(=O)c3cc(Cl)ccc3sc12`, the growth in the assay with SR leukemia is -44.3% (active); in the assay on RPMI-8226 leukemia it was -37.9% (active); in the assay on OVCAR-8 ovarian, -48.4% (active); with OVCAR-5 ovarian, -11.5% (active); with OVCAR-4 ovarian it was 33.4%; in the assay on SK-OV-3 ovarian it was 77.6%. For the same molecule, the growth in the assay on IGROV1 ovarian is -1.46% (active); in the assay with OVCAR-3 ovarian, -60% (active); in the assay on HS 578T breast, 43%; in the assay on NCI/ADR-RES ovarian, -4.11% (active).
Consider `COC(=O)c1ccc2cc(OC)c(OC)cc2c1`, for which the growth was 91.5% in the assay with SR leukemia; 101% in the assay with RPMI-8226 leukemia; 104% with OVCAR-8 ovarian; 101% in the assay with OVCAR-5 ovarian; 113% in the assay on OVCAR-4 ovarian; 118% with SK-OV-3 ovarian. For the same molecule, the growth with IGROV1 ovarian was 118%; in the assay with OVCAR-3 ovarian, 112%; in the assay with HS 578T breast it was 105%; in the assay with NCI/ADR-RES ovarian it was 107%.
As for `COc1cc(C=Nc2oc(-c3ccccc3)c(-c3ccccc3)c2C#N)cc(CN2CCCC2)c1O`, the growth with SR leukemia is 80.9%; in the assay on RPMI-8226 leukemia, 100%; with OVCAR-8 ovarian, 107%; in the assay with OVCAR-5 ovarian, 102%; in the assay on OVCAR-4 ovarian, 95.5%; with SK-OV-3 ovarian, 111%. Also, the growth in the assay on IGROV1 ovarian was 92%; in the assay on OVCAR-3 ovarian it was 105%; with HS 578T breast it was 90.2%; with NCI/ADR-RES ovarian it was 104%.
On to `COc1ccc(/C=C(/C(=O)N2CCNCC2)c2cc(OC)c(OC)c(OC)c2)cc1O`, for which the growth is 3.13% (active) with SR leukemia; 9.6% (active) in the assay with RPMI-8226 leukemia; 52.1% with OVCAR-8 ovarian; 86.3% with OVCAR-5 ovarian; 78.7% in the assay with OVCAR-4 ovarian; 10.1% in the assay with SK-OV-3 ovarian. The growth in the assay on IGROV1 ovarian was 60.2%; in the assay with OVCAR-3 ovarian, 10.5%; in the assay with HS 578T breast it was 26.7%; with NCI/ADR-RES ovarian it was 105%.
As to `C=CC(CC(c1ccccc1)(c1ccccc1)c1ccccc1)N(CC)CC` (stereo not given), the growth was -6.97% (active) in the assay with SR leukemia; 38.2% in the assay with RPMI-8226 leukemia; 94% with OVCAR-8 ovarian; 72.5% in the assay with OVCAR-5 ovarian; 67.5% with OVCAR-4 ovarian; 72.5% in the assay with SK-OV-3 ovarian. The growth was 77% with IGROV1 ovarian, 70.1% with OVCAR-3 ovarian, 82.1% with HS 578T breast and 66.1% in the assay with NCI/ADR-RES ovarian.
As for `Fc1cccc(-c2nc(-c3c[nH]c4ncccc34)cs2)c1`, the growth with SR leukemia was 84.3% [100 µM]; in the assay on RPMI-8226 leukemia it was 68.4% [100 µM]; in the assay with OVCAR-8 ovarian, 45.3% [100 µM]; in the assay on OVCAR-5 ovarian, 74.9% [100 µM]; with OVCAR-4 ovarian, 9.43% [100 µM] (active); in the assay on SK-OV-3 ovarian, 55.9% [100 µM]. Besides, the growth was 81.5% [100 µM] in the assay on IGROV1 ovarian, 36.1% [100 µM] in the assay with OVCAR-3 ovarian, 46.5% [100 µM] in the assay with HS 578T breast and 48.1% [100 µM] with NCI/ADR-RES ovarian.
As to `CCOC(=O)C1=C(CC(O)c2ccc(OC)cc2OC)NC(=O)NC1c1ccccc1` (stereo not given), the growth is 75.9% in the assay on SR leukemia; 99.2% in the assay with RPMI-8226 leukemia; 109% in the assay on OVCAR-8 ovarian; 88.7% in the assay with OVCAR-5 ovarian; 106% with OVCAR-4 ovarian; 114% with SK-OV-3 ovarian. In addition, the growth in the assay on IGROV1 ovarian is 118%; with OVCAR-3 ovarian it was 109%; in the assay on HS 578T breast, 117%; with NCI/ADR-RES ovarian, 107%.
In the case of `Cc1ccc2c(/C=C/C(=O)c3cc(CN4CCOCC4)c(O)c4nc(C)ccc34)cc(CN3CCOCC3)c(O)c2n1`, the growth in the assay with SR leukemia was 6.56% (active); in the assay with RPMI-8226 leukemia, 2.37% (active); in the assay with OVCAR-8 ovarian, 11.1%; with OVCAR-5 ovarian it was 0.618% (active); in the assay with OVCAR-4 ovarian, -74.3% (active); in the assay on SK-OV-3 ovarian, -1.75% (active). Also, the growth in the assay with IGROV1 ovarian is 2.95% (active); in the assay on OVCAR-3 ovarian it was -13.2% (active); in the assay on HS 578T breast it was 29.6%; in the assay with NCI/ADR-RES ovarian, 8.34% (active).
In the case of `CC/C(=C(/c1ccc(O)cc1)c1ccc(OCCN2CCCCC2)cc1)c1ccc(OC)cc1`, the growth in the assay with SR leukemia is -23.3% (active); with RPMI-8226 leukemia, 62.6%; in the assay on OVCAR-8 ovarian, 91.5%; with OVCAR-5 ovarian, 90.9%; in the assay with OVCAR-4 ovarian it was 90.4%; in the assay on SK-OV-3 ovarian it was 99.3%. The growth in the assay on IGROV1 ovarian was 85.3%; with OVCAR-3 ovarian, 66.1%; in the assay with HS 578T breast, 92.2%; in the assay on NCI/ADR-RES ovarian, 77.6%.
`COc1cc(-c2cc(-c3ccc(Nc4nc(Nc5ccc(Cl)cc5)nc(Nc5ccc(Cl)cc5)n4)cc3)no2)cc(OC)c1OC`: the growth in the assay with SR leukemia is 15.7%; in the assay on RPMI-8226 leukemia, 7.63% (active); with OVCAR-8 ovarian, 76.4%; with OVCAR-5 ovarian, 77.8%; with OVCAR-4 ovarian, 78.8%; in the assay on SK-OV-3 ovarian it was 90.7%. Further, the growth with IGROV1 ovarian is 71%; in the assay with OVCAR-3 ovarian it was 86%; with HS 578T breast, 62.9%; with NCI/ADR-RES ovarian it was 80.4%.
For `ClC(Cl)c1nc(-c2ccccc2)n2nc(-c3ccccc3)cc2n1`, the growth with SR leukemia is 7.56% (active); in the assay on RPMI-8226 leukemia, 0.699% (active); with OVCAR-8 ovarian, 16.5%; in the assay with OVCAR-5 ovarian, 0.621% (active); with OVCAR-4 ovarian, -10.8% (active); with SK-OV-3 ovarian it was 9.58% (active). Further, the growth is 52.7% in the assay on IGROV1 ovarian, -28.3% (active) with OVCAR-3 ovarian, -27.3% (active) in the assay on HS 578T breast and 6.09% (active) in the assay on NCI/ADR-RES ovarian.
With `COc1ccc(N=C2NN=C(c3c[nH]c4ccccc34)CS2)cc1OC`, the growth in the assay with SR leukemia was 93.6%; with RPMI-8226 leukemia, 17%; with OVCAR-8 ovarian, 71.7%; with OVCAR-5 ovarian it was 74.6%; in the assay on OVCAR-4 ovarian, 69.2%; with SK-OV-3 ovarian, 67.7%. The growth in the assay with IGROV1 ovarian was -32.4% (active); with OVCAR-3 ovarian, -9.06% (active); with HS 578T breast it was 52.8%; in the assay with NCI/ADR-RES ovarian, 17.7%.
As to `CCN(CC)C(=O)C1=C(C)NC(=O)NC1c1ccc2c(c1)OCO2` (stereo not given), the growth was 105% in the assay on SR leukemia; 102% in the assay with RPMI-8226 leukemia; 106% in the assay with OVCAR-8 ovarian; 105% with OVCAR-5 ovarian; 111% with OVCAR-4 ovarian; 111% in the assay on SK-OV-3 ovarian. Moreover, the growth with IGROV1 ovarian is 99.6%; with OVCAR-3 ovarian, 113%; with HS 578T breast, 96.7%; with NCI/ADR-RES ovarian, 104%.
